From PubChem BioAssay (NCATS)
Inconclusive results are not listed. Activity calls are given as the source filed them. The call rests on the fitted dose curve; in most records, active means well fitted curve in the direction sought with a large enough effect; inconclusive means small, poorly fitted or top-dose-only effect, or another doubt; inactive means no such curve, though single readings can be large; an effect the other way counts as inactive or inconclusive.

Tests used:
[1] = target: Glutathione peroxidase 1 (Homo sapiens) (UniProt P07203); test: Primary qHTS Assay for Inhibitors of Recombinant Selenoprotein Glutathione Peroxidase 1 (GPX1) (AID 1845191); further: nearly all actives have a fitted effect of over 65% in size
Sequence of Glutathione peroxidase 1 (Homo sapiens) (P07203 whole entry, looked up): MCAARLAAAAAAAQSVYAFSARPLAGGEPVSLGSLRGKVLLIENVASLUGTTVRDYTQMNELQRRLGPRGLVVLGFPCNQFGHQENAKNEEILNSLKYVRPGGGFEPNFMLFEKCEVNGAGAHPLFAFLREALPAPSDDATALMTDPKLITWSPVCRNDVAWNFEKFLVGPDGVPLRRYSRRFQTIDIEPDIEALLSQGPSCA
Procedure, shortened: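 Recombinant GPX1 (10 nM final) was preincubated with compound for 30 min at room temperature, then reacted with 1 mM GSH, 0.5 mM CHP, 0.5 mM NADPH and 100 nM glutathione reductase; NADPH fluorescence (340/450 nm) was read at 0 and 15 min.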

[2] = target: Phospholipid hydroperoxide glutathione peroxidase GPX4 (Homo sapiens) (UniProt P36969); test: Primary qHTS Assay for Inhibitors of Recombinant Selenoprotein Glutathione Peroxidase 4 (GPX4) (AID 1845192); further: nearly all actives have a fitted effect of over 65% in size
Sequence of Phospholipid hydroperoxide glutathione peroxidase GPX4 (Homo sapiens) (P36969 whole entry, looked up): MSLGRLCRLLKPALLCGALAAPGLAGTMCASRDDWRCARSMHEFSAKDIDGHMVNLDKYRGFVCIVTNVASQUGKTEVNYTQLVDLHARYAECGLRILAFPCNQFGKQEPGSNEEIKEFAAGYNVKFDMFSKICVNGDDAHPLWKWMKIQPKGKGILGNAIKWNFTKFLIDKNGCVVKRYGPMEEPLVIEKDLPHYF
Procedure, shortened: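 GR-coupled readout: 100 nM GR, 1 mM GSH, 0.5 mM NADPH; NADPH fluorescence (ex 340/em 450 nm) read at t=0 and after 15 min RT. GPX4 200 nM, preincubated 30 min with compound; substrate 0.5 mM CHP.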

[3] = target: Luciferin 4-monooxygenase (Photinus pyralis) (UniProt P08659); test: Primary firefly luciferase (FLuc) qHTS assay for identification of artifact compounds. (AID 1845220); further: nearly all actives have a fitted effect of over 60% in size
Procedure, shortened: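 In this counter-screen for luciferase artifacts, test compounds met substrate (10 uM each luciferin and ATP) before 10 nM enzyme started the reaction. Light output was measured 5 min later.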

[4] = tested on: Nanoluciferase (engineered Oplophorus gracilirostris luciferase); test: Primary Nanoluciferase (NLuc) qHTS assay for identification of artifact compounds. (AID 1845222);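 further: NLuc secreted into diluted conditioned medium of S16 cells; series mostly up to about 54 µM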
Procedure, shortened: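 Using secreted nanoluciferase in S16 culture medium (0.22 um filtered, 1:55 dilution), compounds were preincubated 15 min at RT. Signal was generated with Nano-Glo reagent (1:100) over 5 min.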

[5] = Primary redox qHTS assay for identification of artifact compounds. (AID 1845223)
Procedure, shortened: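 Amplex Red (25 uM) and HRP (250 mU/mL) in HBSS, with compounds for 15 min, then 250 uM DTT for 30 min, room temperature, dark. Fluorescence 525/598 nm read; normalized to DMSO and 10 uM DA3003; Hill fit.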

Measured: Potency

CC1=C2C(=O)C=C(CO[C@@H]3O[C@H](CO)[C@@H](O)[C@H](O)[C@H]3O)[C@@H]2[C@H]2OC(=O)[C@H](C)[C@@H]2CC1
inactive: all assays above

COc1cc(O)c2c(c1)C1(OC2=O)C(C)=CC(=O)C1O (stereo not given)
inactive: all assays above

COC(=O)c1ccc(OC)cc1O[C@@H]1O[C@H](CO[C@@H]2OC[C@@H](O)[C@H](O)[C@H]2O)[C@@H](O)[C@H](O)[C@H]1O
inactive: all assays above

COc1cc(CC2COC(c3ccc(OC4OC(CO)C(O)C(O)C4O)c(OC)c3)C2CO)ccc1O (stereo not given)
inactive: all assays above

O=C(C[C@@H]1C(C(=O)O)=CO[C@@H](O[C@@H]2O[C@H](CO)[C@@H](O)[C@H](O)[C@H]2O)/C1=C\CO)OCCc1ccc(O)cc1
inactive: all assays above

COc1cc(CO)ccc1O[C@@H]1O[C@H](CO)[C@@H](O)[C@H](O)[C@H]1O
inactive: all assays above

C[C@@H]1O[C@@H](O[C@H]2[C@@H]3C=CO[C@@H](O[C@@H]4O[C@H](CO)[C@@H](O)[C@H](O)[C@H]4O)[C@@H]3[C@@]3(CO)O[C@@H]23)[C@H](O)[C@H](O)[C@H]1OC(=O)/C=C/c1ccc(O)cc1
inactive: all assays above

COc1ccc(C(=O)CC(=O)O)c2c1C=CC(C)(C)O2
inactive: all assays above

O=C(/C=C/c1ccc(O)cc1)O[C@@H]1C[C@@](O)(C(=O)O)C[C@@H](O)[C@@H]1O
inactive: all assays above

CC12CC(O)C(O)C=C1c1cc(O)cc(O)c1C(=O)O2 (stereo not given)
inactive: all assays above

COc1c(O[C@@H]2O[C@H](CO)[C@@H](O)[C@H](O)[C@H]2O)c(CCC(=O)O)cc2ccoc12
inactive: all assays above

CC(C)=CCC/C(C)=C/CO[C@@H]1O[C@H](CO[C@@H]2OC[C@](O)(CO)[C@H]2O)[C@@H](O)[C@H](O)[C@H]1O
inactive: all assays above

COc1ccc(O[C@@H]2O[C@H](CO)[C@@H](O)[C@H](O)[C@H]2O)cc1OC
inactive: all assays above

NC1Nc2ccccc2C1(N)CC1NC(=O)C(Cc2ccccc2)NC(=O)C(Cc2ccccc2)NC1=O (stereo not given)
inactive: all assays above

COC(=O)C1=CO[C@@H](O[C@@H]2O[C@H](CO)[C@@H](O)[C@H](O)[C@H]2O)[C@H]2[C@@H]1[C@H](O)C[C@]2(C)O
inactive: all assays above

OC[C@@]1(O)CO[C@H](OC[C@H]2O[C@@H](OCCc3ccccc3)[C@H](O)[C@@H](O)[C@@H]2O)[C@@H]1O
inactive: all assays above

CC1(C)C2CCC1(C)C(OC(=O)C(O)(CC(=O)O)CC(=O)O)C2 (stereo not given)
inactive: all assays above

O=C(O)c1cccc(C(=O)CCC2OC(n3cnc4c(=O)[nH]cnc43)C(O)C2O)c1 (stereo not given)
inactive: all assays above

C=C(C(=O)O)[C@H]1C[C@]2(C)C(=O)CC[C@]23O[C@H]1C[C@@H]3C
inactive: all assays above

O=C(O)c1ccnc(-c2cc(C(=O)NCCc3ccccc3)ccn2)c1
inactive: all assays above

COC(=O)c1[nH]c(=O)c2ccccc2c1-c1ccc[nH]1
inactive: all assays above

C=C(C)[C@H]1CC[C@]2(C(=O)O)CC[C@]3(C)C(CCC4[C@@]5(C)CCC(=O)C(C)(C)C5CC[C@]43C)C12 (stereo not given in full)
inactive: all assays above

CC1CCC2(C(=O)O)CCC3(C)C(=CCC4C5(C)CCC(O)C(C)(C(=O)O)C5CCC43C)C2C1(C)O (stereo not given)
inactive: all assays above

COC1OC(OC)C(O)(CCC2(C)C(C)CCC3(C)C2CC(O)C(O)C32CO2)C1O (stereo not given)
inactive: all assays above

COC(=O)[C@]1(Cc2ccc(O)c(CC=C(C)C)c2)OC(=O)C(O)=C1c1ccc(O)cc1
inactive: all assays above

CC1=C2C3OC(=O)C(C)C3(O)CCC2(C)CCC1 (stereo not given)
inactive: all assays above

COCCCc1sc(-c2ccccc2)nc1C(=O)Nc1ccccc1-c1nc2cc(CN3CCCC3)cnc2s1
inactive: all assays above

COc1cc(/C=C/C(=O)O[C@H]2[C@@H]3C=CO[C@@H](O[C@@H]4O[C@H](CO)[C@@H](O)[C@H](O)[C@H]4O)[C@@H]3[C@@]3(CO)O[C@@H]23)ccc1O
inactive: all assays above

Nc1nc(COC(=O)c2ccc([N+](=O)[O-])cc2)nc(Nc2ccccc2)n1
inactive: all assays above

CCC(C)/C=C(C)/C=C/C1=CC2=C(Cl)C(=O)C(C)(O)C(=O)C2(O)C(OC)O1 (stereo not given)
inactive: all assays above

CC1=CC(=O)CC(C)(C)C1/C=C/C(C)OC1OC(COC2OCC(O)C(O)C2O)C(O)C(O)C1O (stereo not given)
inactive: all assays above

CC(C)=CCc1cc(O[C@@H]2O[C@H](CO[C@@H]3OC[C@](O)(CO)[C@H]3O)[C@@H](O)[C@H](O)[C@H]2O)ccc1O
inactive: all assays above

C=CCc1cc(OC)c(OC(C)C(O)c2ccc(O)c(OC)c2)c(OC)c1 (stereo not given)
inactive: all assays above

C/C(=C\CCC(C)(C)O)CCO[C@@H]1O[C@H](CO[C@@H]2O[C@@H](C)[C@H](O)[C@@H](O)[C@H]2O)[C@@H](O)[C@H](O)[C@H]1O
inactive: all assays above

C[C@@H]1O[C@@H](OC(=O)Cc2ccccc2)[C@H](O)[C@H](O)[C@H]1O
inactive: all assays above

C=C1C[C@@]2(O)O[C@@]3(C[C@H]2C(C)C)[C@@H](C)CC[C@@H]13
inactive: all assays above

C/C=C1\[C@H](O[C@@H]2O[C@H](CO)[C@@H](O)[C@H](O)[C@H]2O)OC=C(C(=O)O)[C@H]1CC(=O)OCCc1ccc(O)cc1
inactive: all assays above

C=C(C(=O)O)C1CC(OC(=O)CC(C)CC)C2(C)CCCC(=C)C2C1 (stereo not given)
inactive: all assays above

C/C=C/C=C/C(O)=C1/C(=O)[C@]2(C)C3/C(=C(O)/C=C/C=C/C)C(=O)C4(C)C1[C@]1(C)O[C@@]4(O)[C@@]3(C)O[C@@]12O
inactive: all assays above

C/C1=C\CC[C@]2(C)O[C@H]2C(=O)c2c(C)coc2C1
inactive: all assays above

Cc1c(NC(=O)N2CCOCC2)ccc2c1c1ccccc1n2C(C)C
inactive: all assays above

OC[C@H]1O[C@@H](OC[C@H]2O[C@@H](OCc3ccccc3)[C@H](O)[C@@H](O)[C@@H]2O)[C@H](O)[C@@H](O)[C@@H]1O
inactive: all assays above

C=C(CCO[C@@H]1O[C@H](CO)[C@@H](O)[C@H](O)[C@H]1O)C(=O)O
inactive: all assays above

COc1c(O)cc2c(c1O)C(=O)O[C@H](C)[C@H]2O
inactive: all assays above

CC(=O)OC1C(C)C2C(OC3OC(CO)C(O)C(O)C3O)OC=C(C(=O)O)C2C1OC(=O)c1ccccc1 (stereo not given)
inactive: all assays above

COC1OC(=O)C2=C1C1(C)CCCC(C)(C)C1CC2O (stereo not given)
inactive: all assays above

C[C@]1(OC(=O)/C=C\c2ccc(O)cc2)C[C@@H](O)[C@]2(O)C=CO[C@@H](O[C@@H]3O[C@H](CO)[C@@H](O)[C@H](O)[C@H]3O)C12 (stereo not given in full)
inactive: all assays above

COc1cc([C@@H](O[C@@H]2O[C@H](CO)[C@@H](O)[C@H](O)[C@H]2O)[C@@H]2CO[C@H](c3ccc(O)c(OC)c3)[C@H]2CO)ccc1O
inactive: all assays above

O=C(CCc1ccccc1)c1c(O)c([C@@H]2O[C@H](CO)[C@@H](O)[C@H](O)[C@H]2O)c(O)c([C@@H]2O[C@H](CO)[C@@H](O)[C@H](O)[C@H]2O)c1O
inactive: all assays above
